Results as given in PubChem BioAssay.
Values joined by “and” are separate entries in the source; they are usually repeats but may differ in a detail not shown here. Equal values may be shown once. Records with an inconclusive call do not appear. Active and inactive are the calls of the source.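 The calls were made as follows, unless noted: active = compounds killing one labelled cell type while sparing the other, by normalised counts and ratio limits, not self-fluorescent; inactive = the rest.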

Assays:
[1] = differential killing of epithelial or mesenchymal cells, primary screen, imaging, PC-3E GFP, TEM4-18 mCherry, co-culture (AID 1345086); details: imaging cell counts, at 1 µM; for red/green cell ratio (normalised): actives lie on both sides, counts scaled to control wells, 1 = unselective;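 as to all read-outs here: cells exposed to compound for 72 h before imaging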;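 as to red/green cell ratio (normalised): normalised mesenchymal count divided by normalised epithelial count so high means epithelial killing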
[2] = modulation of C. elegans fzo-1 (AID 1259413; call rule not given here;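 also: fzo-1 mutant C. elegans worms in liquid wells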); details: C. elegans fzo-1 modulator screen, mean read-out; stronger effect = higher value
[3] = growth inhibition of DIPG glioma cells, dose response, cell-based, JHH-DIPG-1, MIPE4.0, CellTiter-Glo, qHTS (AID 1347062; cut-off not given, nearly all actives have AC50 up to about 27 µM;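 also: cells exposed to compound for two days before readout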); details: JHH-DIPG-1 viability, CellTiter-Glo ATP luminescence
[4] = growth inhibition of DIPG glioma cells, dose response, cell-based, SU-DIPG-IV, MIPE4.0, CellTiter-Glo, qHTS (AID 1347063; cut-off not given, nearly all actives have AC50 up to about 30 µM;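 also: compound exposure lasted 48 hours before the viability readout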); details: SU-DIPG-IV viability, CellTiter-Glo ATP luminescence
[5] = measured here: epithelial PC-3E GFP cell survival
[6] = measured here: mesenchymal TEM4-18 mCherry cell survival

Row | SMILES | red/green cell ratio (normalised) [1] | normalised cell number [1, 5] | normalised cell number [1, 6] | mean signal [2] | AC50 [3] | AC50 [4]
1 | CCCc1ncc(C[n+]2ccccc2C)c(N)n1 | 0.95 (inactive) | 1.35 | 1.28 | – | – | –
2 | CN(C)C(=O)Oc1cccc([N+](C)(C)C)c1 | 1.18 (inactive) | 0.88 | 1.04 | – | – | –
3 | O=C(CCBr)N1CCN(C(=O)CCBr)CC1 | 1.19 (inactive) | 1.07 | 1.28 | – | – | –
4 | Cc1c(O)cccc1C(=O)N[C@@H](CSc1ccccc1)[C@H](O)CN1C[C@H]2CCCC[C@H]2C[C@H]1C(=O)NC(C)(C)C | – | – | – | 243 (inactive) | 20.9 µM (active) | 20.9 µM (active)
5 | O=C1OCCN1/N=C/c1ccc([N+](=O)[O-])o1 | 1.17 (inactive) | 0.95 | 1.11 | – | – | –
6 | C/C=C/c1ccc(OC)cc1 | 1.24 (inactive) | 1.08 | 1.34 | – | – | –
7 | CN(C)CCC(c1ccccc1)c1ccccn1 (stereo unspecified) | 1.11 (inactive) | 0.86 | 0.95 | – | – | –
8 | CCCCC(CC)CN=C(N)NC(N)=NCCCCCCN=C(N)NC(N)=NCC(CC)CCCC (stereo unspecified) | 0.85 (inactive) | 1.19 | 1.01 | – | – | –
9 | CCCCCN(CCCCC)C(=O)C(CCC(=O)O)NC(=O)c1ccc(Cl)c(Cl)c1 (stereo unspecified) | 0.82 (inactive) | 1.1 | 0.9 | – | – | –
10 | O=C(O)P(=O)(O)O | 0.82 (inactive) | 1.21 | 0.99 | – | – | –
11 | CCCCC1C(=O)N(c2ccccc2)N(c2ccc(O)cc2)C1=O (stereo unspecified) | 1.01 (inactive) | 1.07 | 1.08 | – | – | –
12 | Cc1cc(N)c2ccccc2[n+]1CCCCCCCCCC[n+]1c(C)cc(N)c2ccccc21 | 0.87 (inactive) | 1.15 | 1 | – | – | –
13 | CC(C)N=C(N)/N=C(\N)Nc1ccc(Cl)cc1 | 1.08 (inactive) | 1.11 | 1.2 | – | – | –
14 | COc1ccc(C(=O)c2ccccc2)c(O)c1 | 0.94 (inactive) | 1.15 | 1.08 | – | – | –
15 | Nc1ccc(C(=O)Oc2ccccc2)c(O)c1 | 1.06 (inactive) | 0.61 | 0.65 | – | – | –
16 | O=C(O)c1ccccc1O | 1.29 (inactive) | 0.92 | 1.19 | – | – | –
17 | Oc1cc(O)c2c(c1)O[C@H](c1ccc(O)c(O)c1)[C@H](O)C2 | 0.83 (inactive) | 1.07 | 0.89 | – | – | –
18 | NS(=O)(=O)c1cc2c(cc1Cl)NC(CSCc1ccccc1)=NS2(=O)=O | 1.25 (inactive) | 1.02 | 1.28 | – | – | –
19 | C[N+]1(CCCCC[N+]2(C)CCCC2)CCCC1 | 0.92 (inactive) | 1.09 | 1 | – | – | –

Row | SMILES | red/green cell ratio (normalised) [1] | normalised cell number [1, 5] | normalised cell number [1, 6] | mean signal [2] | AC50 [3] | AC50 [4]
20 | O=C(OCc1ccccc1)c1ccccc1 | 0.83 (inactive) | 1.34 | 1.11 | – | – | –
21 | CC(NCCC(c1ccccc1)c1ccccc1)c1ccccc1 (stereo unspecified) | 0.89 (inactive) | 0.97 | 0.86 | – | – | –
22 | CN(C)CCCN1c2ccccc2Sc2ccccc21 | 1.19 (inactive) | 1.03 | 1.24 | – | – | –
23 | C[n+]1c2cc(N)ccc2cc2ccc(N)cc21 (tested in a mixture with another compound) | 0.5 (inactive) | 0.56 | 0.28 | – | – | –
24 | CC(C)(C)CC(C)(C)c1ccc(O)c(Cc2ccc(Cl)cc2Cl)c1 | 0.81 (inactive) | 1.02 | 0.82 | – | – | –
25 | NC[C@H]1O[C@H](O[C@H]2[C@H](O)[C@@H](O[C@H]3O[C@H](CO)[C@@H](O)[C@H](N)[C@H]3O)[C@H](N)C[C@@H]2N)[C@H](N)[C@@H](O)[C@@H]1O | 1.19 (inactive) | 1.1 | 1.31 | – | – | –
26 | C=CCSCC1Nc2cc(Cl)c(S(N)(=O)=O)cc2S(=O)(=O)N1 (stereo unspecified) | 1.09 (inactive) | 1.09 | 1.19 | – | – | –
27 | Cc1cc(NC(=O)C2=C(O)c3ccccc3S(=O)(=O)N2C)no1 | 0.87 (inactive) | 0.97 | 0.84 | – | – | –
28 | NC(N)=NS(=O)(=O)c1ccc(N)cc1 | 1.03 (inactive) | 0.95 | 0.98 | – | – | –
29 | CCCCC(CC)CN1CN(CC(CC)CCCC)CC(C)(N)C1 (stereo unspecified) | 1.02 (inactive) | 0.84 | 0.85 | – | – | –
30 | Cc1ccc(C(C)C)cc2c(C)ccc1-2 | 0.74 (inactive) | 1.25 | 0.92 | – | – | –
31 | Nc1ccc(C(=O)O)c(O)c1 | 0.88 (inactive) | 1.36 | 1.19 | – | – | –
32 | CC1CCC(NC(=O)N(CCCl)N=O)CC1 (stereo unspecified) | 1.17 (inactive) | 1.17 | 1.37 | – | – | –
33 | Cc1c(Cl)cccc1Nc1ccccc1C(=O)O | 0.86 (inactive) | 1.08 | 0.93 | – | – | –
34 | CO[C@]12C[C@@H](COC(=O)c3cncc(Br)c3)CN(C)[C@@H]1Cc1cn(C)c3cccc2c13 | 1.03 (inactive) | 0.95 | 0.99 | – | – | –
35 | N=C(N)N | 1.05 (inactive) | 0.94 | 0.99 | – | – | –
36 | C[N+](C)(C)CCOC(N)=O | 1.21 (inactive) | 0.85 | 1.03 | – | – | –
37 | C[C@@H]1CN(c2c(F)c(F)c3c(=O)c(C(=O)O)cn(C4CC4)c3c2F)C[C@H](C)N1 | 1.1 (inactive) and 1 (inactive) | 1.07 and 1.13 | 1.18 and 1.13 | – | – | –
